Screens (PubChem)
Sampled rows, rich in hits. Any-hit rate of the full collection: about 3.5%.
MITF inh – MITF inhibitors, primary screen, biochemical, AlphaScreen, human; AlphaScreen MITF homodimerization, bead proximity signal; inhibition, % at 2.6 µM; actives 0.91% (n = 650,000); AID 1259374, 2018; in the data active means inhibition above about 50%
TEAD-YAP block – TEAD-YAP interaction inhibition, primary screen, TEAD-YAP interaction inhibitor project, luminescence, HEK-TIYL cells; TEAD-Gal4/YAP UAS-luciferase luminescence; inhibition, % at 9.12 µM; actives 1.4% (n = 640,000); AID 1259422, 2018; in the data active means inhibition above about 32%
GPR151 activ – activators of human GPR151, primary screen, cell-based, PathHunter beta-arrestin, luminescence. G-protein coupled receptor 151 (Homo sapiens), Q8TDV0. PathHunter beta-arrestin GPR151 cells. activation, % at 11.2 µM. actives 1% (n = 650,000); in the data active means activation above about 4.9%
Target sequence (Q8TDV0 whole entry, looked up): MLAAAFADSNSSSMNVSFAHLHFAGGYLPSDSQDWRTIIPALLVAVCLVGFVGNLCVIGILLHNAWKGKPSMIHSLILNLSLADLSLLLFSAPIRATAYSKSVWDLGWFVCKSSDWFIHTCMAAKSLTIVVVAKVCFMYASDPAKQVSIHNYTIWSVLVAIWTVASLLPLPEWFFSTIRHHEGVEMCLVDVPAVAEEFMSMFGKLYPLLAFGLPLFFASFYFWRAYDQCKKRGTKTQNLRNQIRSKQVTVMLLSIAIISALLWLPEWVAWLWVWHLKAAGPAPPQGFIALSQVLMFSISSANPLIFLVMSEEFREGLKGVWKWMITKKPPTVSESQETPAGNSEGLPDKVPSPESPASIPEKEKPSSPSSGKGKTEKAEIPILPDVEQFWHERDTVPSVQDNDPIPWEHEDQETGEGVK
FBW7 act – FBW7 E3 ligase activators, primary screen, biochemical, AlphaScreen, human; AlphaScreen FBW7–phospho-cyclin E peptide binding, activator screen; normalized activity (activation), % at 26.1 µM; actives 0.13% (n = 650,000); AID 1259310, 2017; in the data active means normalized activity above about 1.9%;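 further: purified mutant Fbw7 with reduced substrate affinity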
MITF confirm – MITF inhibitors, retest of hits, confirmation, biochemical, AlphaScreen, triplicate; shares compounds with MITF inh; AlphaScreen MITF homodimerization, biotin/His-MITF beads; inhibition, % at 2.6 µM; actives 16% (n = 4,700); AID 1259372, 2018;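 active means inhibition above a cutoff derived from the DMSO control wells, cut at about 28% in these data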;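 further: inhibitors lower the bead chemiluminescence by keeping MITF from dimerizing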
AlphaScreen DR – AlphaScreen optical interference compounds, dose response, counter-screen, biochemical, HTS; shares compounds with MITF inh; IC50, µM; actives 6% (n = 480); AlphaScreen optical interference counterscreen, cell-free; AID 1259373, 2018; call rule not given here
AlphaScreen intf2 – AlphaScreen optical interference compounds, counter-screen for MITF inhibitor project, biochemical, triplicate; shares compounds with MITF inh; LysRS AlphaScreen counterscreen, signal interference; inhibition, % at 2.6 µM; actives 7.6% (n = 4,700); AID 1259376, 2018;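 active means inhibition above a cutoff derived from the DMSO control wells, cut at about 30% in these data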
A number is an active result; i = inactive; nt = not tested or not shown; ! = not confirmed by another sample.

SMILES	MITF inh	TEAD-YAP block	GPR151 activ	FBW7 act	MITF confirm	AlphaScreen intf2	others
O=C1NC(=O)N(Cc2ccccc2)C(=O)/C1=C/C=C/c1ccccc1	i	i	i	i	nt	nt
O=P(O)(O)C(Cl)(Cl)P(=O)(O)O	77.1!	i	i	i	62.5	i
COc1cc(CN2CCN(Cc3ccccc3)CC2)ccc1O	i	i	i	i	nt	nt
Clc1cccc(N2CCN(Cc3ccccc3)CC2)c1	i	i	i	i	nt	nt
COc1ccccc1CN1CCN(C(C)C)C(CCO)C1 (configuration not stated)	i	i	i	i	nt	nt
CN1CCN(c2ccc([N+](=O)[O-])cc2C(F)(F)F)CC1	i	i	i	i	nt	nt
COc1ccccc1CN1CCN(Cc2ccccc2Br)CC1	71.2	i	i	i	i	i
C=CCN1C(=O)C2(C(C(C)=O)=C(C)OC(N)=C2C(=O)OCC)c2ccccc21 (configuration not stated)	i	i	i	i	nt	nt
Cc1ccc(CN2CCN(Cc3ccccc3Cl)CC2)cc1	58.6	i	i	i	i	i
O=C(COc1ccc(Br)cc1)N1CCN(Cc2ccncc2)CC1	100.4	i	i	i	i	i
Brc1ccc(CNCCc2c[nH]c3ccccc23)cc1	55	i	i	i	i	i
COc1ccc(OCC(=O)N2CCN(Cc3cccc(Br)c3)CC2)cc1	63.8	i	i	i	i	i
Cc1ccc(CN2CCN(C(C)C)CC2)cc1	53.9	i	i	i	i	i
c1ccc2c(c1)OCC(CN1CCC(n3cnc4ccccc43)CC1)O2 (configuration not stated)	i	i	i	i	nt	nt
O=C(COc1ccccc1)N1CCN(Cc2ccccn2)CC1	78	i	i	i	i	i
O=c1cccc2n1CC1CC2CN(Cc2cccc(F)c2)C1 (configuration not stated)	i	i	i	i	nt	nt
COCc1ccc2oc(C(=O)OC(C)CCN(C)C)cc2c1 (configuration not stated)	i	i	i	i	nt	nt
CCC(C)N1CCN(Cc2cccc(Br)c2)CC1 (configuration not stated)	73.4	i	i	i	i	i
COc1cccc(CN2CCN(Cc3cccc(Br)c3)CC2)c1	63.0	i	i	i	i	i
COc1ccc(CN2CCN(Cc3ccc(C)cc3)CC2)cc1Br	53.4	i	i	i	i	i
COc1ccc(OCC(=O)N2CCN(Cc3cccc(OC)c3)CC2)cc1	i	i	i	i	nt	nt
O=C(COc1ccccc1)N1CCN(Cc2cccc(F)c2)CC1	i	i	i	i	nt	nt
O=C(CN1CCN(C(=O)Cc2ccc(F)cc2)CC1)c1cccs1	i	i	i	i	nt	nt
c1ccc(CN2CCN(C3CCCCC3)CC2)cc1	75.0	i	i	i	i	i
CC(C)N1CCN(Cc2cccc(Br)c2)CC1	81.5	i	i	i	i	i
SMILES	MITF inh	TEAD-YAP block	GPR151 activ	FBW7 act	MITF confirm	AlphaScreen intf2	others
N#CC1(c2ccccc2)CCN(C2CC(=O)N(c3ccc(Cl)cc3)C2=O)CC1 (configuration not stated)	i	i	i	i	nt	nt
Fc1cccc(CN2CCN(Cc3ccccc3F)CC2)c1	69.5	i	i	i	i	i
COc1ccccc1CN1CCN(Cc2ccccc2)CC1	87.9	i	i	i	i	i
CN(C)CCN(C)Cc1c[nH]c2ccccc12	64	i	i	i	i	i
COc1ccc(C2(CN)CCCC2)cc1	i	i	i	i	nt	nt
COCc1[nH]nc2c1C(c1cccc([N+](=O)[O-])c1)C(C#N)=C(N)O2 (configuration not stated)	i	i	i	i	nt	nt
COc1cccc(N2CCN(Cc3ccccc3F)CC2)c1	60.1	i	i	i	i	i
CCOC(=O)C1C2NC(=S)N(CC)C1(C)Oc1ccccc12 (configuration not stated)	i	i	i	i	nt	nt
COc1ccccc1OCC#CCN1CCCC(C)C1 (configuration not stated)	58	i	i	i	i	i
Cc1cccc(CN2CCN(C(C)C)CC2)c1	i	i	i	i	nt	nt
CCOC(=O)C1C2NC(=S)N(c3ccc(CC)cc3)C1(C)Oc1c(OCC)cccc12 (configuration not stated)	54.2	i	i	i	41.7	i	AlphaScreen DR=i
CC(=O)c1ccc(OC(NC(=O)C(C)C)C(Cl)(Cl)Cl)cc1 (configuration not stated)	i	i	i	i	nt	nt
CCOC(=O)C1=C(C)OC(N)=C(C#N)C12C(=O)Nc1ccc(Br)cc12 (configuration not stated)	i	i	i	i	nt	nt
CC(C)N1CCN(C2CC3CCC2C3)CC1 (configuration not stated)	60.5	i	i	i	i	i
COc1ccc(OCC(=O)N2CCN(Cc3ccccc3C)CC2)cc1	53.9	i	i	i	i	i
CCc1ccc(CN2CCN(Cc3ccc(F)cc3)CC2)cc1	56.7	i	i	i	i	i
Fc1cccc(CN2CCN(Cc3ccccc3)CC2)c1	63.5	i	i	i	i	i
CC(C)N1CCN(Cc2cccnc2)CC1	73.8	i	i	i	i	i
C[C@H]1OC[C@@H](C[N+](C)(C)C)O1	i	i	i	i	nt	nt
OC(Cc1nc2ccccc2s1)C(Cl)(Cl)Cl (configuration not stated)	i	i	i	i	nt	nt
OCC1OC(Oc2ccc(Br)cc2)C(O)C(O)C1O (configuration not stated)	i	i	i	i	nt	nt
CCC(C)N1CCN(Cc2cc(OC)c(OC)cc2OC)CC1 (configuration not stated)	64	i	i	i	i	i
COc1cc(CN2CCN(CCO)CC2)cc(OC)c1OC	i	i	i	i	nt	nt
COc1ccc(O)c(CN2CCN(Cc3cccc(Cl)c3)CC2)c1	i	i	i	i	nt	nt
N#Cc1ccc(NC(=O)c2ccc3c(c2)S(=O)(=O)c2ccccc2C3=O)cc1Cl	i	i	i	i	nt	nt
SMILES	MITF inh	TEAD-YAP block	GPR151 activ	FBW7 act	MITF confirm	AlphaScreen intf2	others
COc1cc(CN2CCN(Cc3ccccc3)CC2)cc(Br)c1O	50.7	i	i	i	i	i
Cc1cccc(CN2CCN(C(=O)COc3ccc(Cl)cc3)CC2)c1	i	i	i	i	nt	nt
CCN(CC(=O)Nc1ccc(Br)cc1)CC(=O)Nc1ccc(C#N)c(Cl)c1	85.3	i	i	i	i	i
CCOC(=O)C1C2NC(=S)N(CC)C1(C)Oc1ccc(Br)cc12 (configuration not stated)	53.1	i	i	i	31.2	i	AlphaScreen DR=i
Cc1ccccc1-n1c(/C=C/c2cc(Br)ccc2O)nc2ccccc2c1=O	i	i	i	i	nt	nt
O=c1c2ccccc2nc(/C=C\c2ccc(F)cc2)n1-c1cccc(Cl)c1	i	i	i	i	nt	nt
CCC(CC)N1CCN(Cc2cccc(F)c2)CC1	73.1	i	i	i	i	i
COc1cc(/C=C\c2ccc(OC)c(O)c2)cc(OC)c1	i	nt	i	nt	nt	nt
COc1cc(OC)c(CN2CCN(C)CC2)cc1Br	62	i	i	i	i	i
CCOc1ccc(NC(=O)CCc2nc(C3=CCN(C)CC3)no2)cc1	82.7	i	i	i	92.7	69.8
